Compounds with a hit are over-represented: about 2.4% of the library has one in this group of screens.
D2 PAM-1 – HTS Assay for Positive Allosteric Modulators of the Human D2 Dopamine Receptor: Primary Screen for Potentiators. D(2) dopamine receptor (Homo sapiens), P14416. actives 0.34% (n = 340,000). HEK293 T-REx D2, calcium flux, EC20 dopamine potentiation. potentiation, % at 10 µM. AID 485347, 2010;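 active means potentiation over 3 SD above the plate norm, cut at about 30% in these data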; further: 0% is about no effect
Target sequence (P14416 whole entry, looked up): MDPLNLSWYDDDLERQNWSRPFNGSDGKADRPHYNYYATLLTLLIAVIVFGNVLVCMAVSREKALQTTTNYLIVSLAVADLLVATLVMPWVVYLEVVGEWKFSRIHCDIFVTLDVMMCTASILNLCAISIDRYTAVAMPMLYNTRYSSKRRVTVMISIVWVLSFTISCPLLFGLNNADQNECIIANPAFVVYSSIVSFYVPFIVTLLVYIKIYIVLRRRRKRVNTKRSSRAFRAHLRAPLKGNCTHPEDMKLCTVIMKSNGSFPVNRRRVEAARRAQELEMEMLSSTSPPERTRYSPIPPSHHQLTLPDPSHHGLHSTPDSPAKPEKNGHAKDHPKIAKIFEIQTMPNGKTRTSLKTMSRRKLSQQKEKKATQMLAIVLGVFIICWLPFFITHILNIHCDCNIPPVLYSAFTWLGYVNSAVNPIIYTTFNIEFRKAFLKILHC
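Tetracycline-induced Hek293 Trex D2 cells, force-coupled to calcium, loaded with no-wash calcium dye. Compound added with 180 s kinetic read for agonism, then EC20 dopamine and a further 180 s read for potentiation.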
D2 ag-1 – Beta-Arrestin HTS for Positive Allosteric Modulators of the Human D2 Dopamine Receptor: Agonists; D(2) dopamine receptor (Homo sapiens), P14416; DiscoveRx PathHunter D2 beta-arrestin, luminescence, 90 min; 100% = 57 uM dopamine signal; activation, % (test concentration not listed); actives 0.084% (n = 360,000); AID 624465, 2012; in the data active means activation above about 40%; inconclusive means between about 15% and that limit
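DiscoveRx PathHunter D2 beta-arrestin cells (2,100/well) attached overnight, then compound-stimulated 90 min at 37 C in HBSS/10 mM HEPES/0.1% Tween-20 buffer; beta-galactosidase complementation read by luminescence after 1 h at ambient temperature. Dopamine 57 uM final (EC100) as control.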
D2 PAM-2 – Beta-Arrestin HTS for Positive Allosteric Modulators of the Human D2 Dopamine Receptor: Potentiators; D(2) dopamine receptor (Homo sapiens), P14416; DiscoveRx D2 beta-arrestin cells, luminescence, 90 min; 100% = 57 uM dopamine signal; potentiation, % (concentration not given with the values); actives 0.23% (n = 360,000); in the data active means potentiation above about 50%; inconclusive means mostly about 30% to 49%
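D2 cells co-treated with compound plus 50 nM dopamine (EC20) for 90 min at 37 deg C to detect potentiation. Beta-arrestin recruitment was read as enzyme-fragment luminescence after 1 h at ambient temperature. Full response was set by 57 uM dopamine.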
D2 antag – HTS Assay for Allosteric Antagonists of the Human D2 Dopamine Receptor: Primary Screen for Antagonists. inhibition, % at 10 µM. HEK293 TREx D2 cells, calcium flux, dopamine EC80. actives 2% (n = 340,000); in the data active means inhibition above about 30%; inactive means below that, where a call was filed; further: 0% is about no effect
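Read-out: kinetic calcium fluorescence (1 cycle/s) in inducible HEK293 T-REx D2 cells after an EC80 dopamine addition that followed 180 s compound preincubation. Loss of the dopamine response indicates antagonism.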
D2 ag-2 – HTS Assay for Allosteric Agonists of the Human D2 Dopamine Receptor: Primary Screen for Agonists | activation, % at 2 µM | actives 0.53% (n = 340,000) | HEK293 T-REx D2 cells, calcium flux agonist mode;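 active means activation over 3 SD above normal in the single-dose calcium agonist read, cut at about 30% in these data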; further: 0% is about no effect
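Agonism scored from kinetic calcium signal (1 read/sec, 180 s) following compound pin transfer, after a 10 s baseline. Cells: HEK293 Trex line expressing inducible D2 receptor coupled to calcium, dye-loaded after overnight culture at 30 C.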
Active calls of the source: *; ? = inconclusive; · = no result shown.

SMILES | D2 PAM-1 | D2 ag-1 | D2 PAM-2 | D2 antag | D2 ag-2
O=C(c1cnccn1)N1CCCC(N2CCN(c3cccc(Cl)c3)CC2)C1 (centres undefined) | -3 | 5 | -20 | 8 | 37*
CC1(C)CC(N(Cc2cccs2)C(=O)c2ccco2)CCO1 (centres undefined) | 33* | 0 | 8 | -7 | 1
Cc1ccc(-c2[nH]c(-c3ccc(Cl)cc3)nc2SCC(=O)NCC2CCCO2)cc1 (centres undefined) | -20 | -2 | -11 | 61* | 4
CCCCCn1c(CCCNC(=O)c2ccccc2)nc2ccccc21 | -15 | · | · | · | -1
CCn1c2ccc(OC)cc2c2nc3ccccc3nc21 | 31* | -2 | -12 | -6 | -1
CCOC(=O)N1CCC(NC(=O)C2CCN(S(=O)(=O)c3cccc4cccnc34)CC2)CC1 | -13 | -1 | -5 | 51* | -1
O=C(Nc1ccc(Cl)c(C(F)(F)F)c1)c1cc2nc(-c3ccc4c(c3)OCO4)cc(C(F)(F)F)n2n1 | -12 | · | · | · | 0
OCCC1CN(Cc2ccc(F)cc2)CCN1CCc1ccccc1 (centres undefined) | -2 | -2 | -2 | 43* | -3
Cc1ccc(-c2nn(-c3cccc(F)c3)cc2CN(Cc2nccn2C)C(C)C)o1 | -15 | -4 | -18 | 3 | -1
Cc1ccc(C(=O)c2cn(Cc3cccc(Cl)c3)c3nc(C)ccc3c2=O)cc1 | 3 | · | · | · | 0
CNC[C@H](O)c1ccc(O)c(O)c1 | -18 | 63* | 79* | 25 | 5
COc1cccc(NC(=O)Cn2c(=O)n(-c3ccc(C)cc3)c(=O)c3ccccc32)c1 | -7 | · | · | · | 0
CC1CCc2onc(C(=O)N3CCN(c4ccc(Cl)cc4)CC3)c2C1 (centres undefined) | -9 | · | · | · | -1
COc1cc(/C=C2\SC(=Nc3ccc(O)cc3)NC2=O)cc(OC)c1O | -11 | 0 | 8 | 9 | 47*
CCn1cc2nc(SCc3ccccc3Cl)n(Cc3ccc(OC)cc3)c(=O)c2n1 | 3 | · | · | · | 1
CN(C)C(CNC(=O)c1cccc(C(F)(F)F)c1)c1ccco1 (centres undefined) | -33 | -5 | -6 | 31* | 0
Cc1noc(/C=C/c2ccccc2F)c1S(=O)(=O)N1CCC(C(=O)N2CCOc3ccccc32)CC1 | 15 | · | · | · | 0
O=C(COC(=O)/C=C/c1cccs1)NC(c1ccccc1)c1ccccc1 | -5 | 0 | 15 | -2 | -2
CC(=O)N1c2ccc(S(=O)(=O)N(C)CC(=O)NC3CCCCC3C)cc2CC1C (centres undefined) | 42* | 6 | -5 | 5 | 0
COc1ccc(C(=O)NCC(c2cccnc2)N2CCN(c3ccc(F)cc3)CC2)cc1 (centres undefined) | -4 | · | · | · | -1
COc1cc(F)cc(C2=CC(=O)C[C@H](c3ccc(F)cc3)C2)c1 | 2 | -1 | -8 | -6 | -1
COc1cc(NC(=S)N2CCN(c3ccccn3)CC2)c(OC)cc1Cl | -9 | 7 | -4 | 12 | 34*
Cc1ccc(S(N)(=O)=O)c(C)c1N1CCCC1=O | 30* | -7 | -4 | -5 | 0
CNCCOc1ccccc1-c1ccccc1 | -22 | 3 | -33 | 45* | 1
CCc1ccc(Cn2c(CNS(=O)(=O)c3ccc(Cl)s3)nc3cccnc32)cc1 | 4 | · | · | · | 1
SMILES | D2 PAM-1 | D2 ag-1 | D2 PAM-2 | D2 antag | D2 ag-2
CCOc1ccc(NC(=O)CSc2nnc(CC)c(CC)n2)cc1 | 2 | · | · | · | 0
Cc1cc(OC(C)C(=O)N2CCC(c3nc4ccccc4o3)CC2)ccc1Cl (centres undefined) | 8 | · | · | · | 1
CCC(C)Sc1nc2c(c(=O)[nH]c(=O)n2C)n1CC(O)COc1ccccc1C (centres undefined) | -6 | -2 | -2 | 30* | 0
COc1cc2c(cc1OC)CN(C(=O)c1ccc3nc[nH]c3c1)CC2 | -1 | 0 | 2 | 3 | 1
CCOc1cccc(CN2CCCC(N3CCN(c4cccc(Cl)c4)CC3)C2)c1O (centres undefined) | -9 | -2 | -21 | 37* | 8
CC(OC(=O)c1ccc([N+](=O)[O-])o1)C(=O)Nc1nc(-c2ccc(F)c(F)c2)cs1 (centres undefined) | -6 | 7 | 66* | 3 | 0
Cc1cc(C)c2nc(-c3ccccn3)cc(C(=O)NCc3cc(C)n(C)n3)c2c1 | -13 | -4 | 5 | 35* | 0
CCOc1cc(CN2CCCC(N3CCN(c4ccc(F)cc4)CC3)C2)ccc1OC (centres undefined) | -15 | -4 | -1 | -2 | 0
NC(=O)C1CCN(C(=O)NC2CC(=O)N(c3ccc4c(c3)OCCO4)C2)CC1 (centres undefined) | -8 | -9 | -31 | 46* | 0
COc1ccccc1-c1nnc(C2CCN(C(=O)c3cccc(Cl)c3)CC2)o1 | 14 | · | · | · | 1
CCOc1ccccc1NC(=O)CCNS(=O)(=O)c1cccc2nonc12 | 0 | -5 | -9 | -19 | 1
Cc1cccc(NC(=O)c2cn(-c3ccccc3)nc2-c2ccccc2)c1C | -2 | · | · | · | 1
CCCN1C=CC(=CC=C(C#N)C#N)C=C1 | 8 | -3 | -2 | -7 | 22
CCC1CCCCN1CCCNC(=O)c1ccc2c(c1)N(Cc1ccccc1F)C(=O)c1ccccc1S2(=O)=O (centres undefined) | 10 | · | · | · | 3
N/C(=N\OC(=O)c1ccc(Cl)cc1)c1ccc(Cl)cc1 | 0 | ? | 86* | -19 | 0
CC(C)c1cccc(C(C)C)c1NC(=O)c1ccccc1 | -12 | -4 | 0 | 43* | -2
O=c1[nH]cnc2c1ncn2[C@@H]1C[C@@H](O)[C@H](CO)O1 | 10 | -6 | 0 | 38* | 1
Cc1c(C(=O)N2CCCCC2)c(S(=O)(=O)NCc2ccc(Cl)cc2)c(C)n1C | 8 | -3 | -1 | 48* | 1
COc1ccccc1N1CCN(Cc2nc(N)nc(Nc3ccc(C)cc3)n2)CC1 | -38 | 1 | -42 | 89* | 26
COc1cc(OC)c(NC(=O)C(Cc2ccccc2)NS(=O)(=O)c2cccc3nsnc23)cc1Cl (centres undefined) | 4 | · | · | · | 0
Cc1ccc(S(=O)(=O)N(C)C)cc1NC(=O)CN1CCCC1 | -27 | 3 | -22 | -21 | 0
Cc1ccc(C(=O)C2CCN(CC(=O)Nc3ccc(N(C)C)cc3)CC2)cc1 | -27 | -1 | -19 | 33* | 0
COC(=O)c1ccc(NC(=O)CCc2c(C)nn(-c3ccc(N4CCCCC4)nn3)c2C)cc1 | -8 | · | · | · | ·
COc1ccc(S(=O)(=O)Cc2ccc(C(=O)N3CCN(Cc4ccccc4)CC3)o2)cc1 | 6 | 1 | -3 | 0 | 3
O=C(CCNC(=O)c1ccccc1)NC1CCCc2ccccc21 (centres undefined) | 4 | 2 | 0 | -9 | ·
COCCSc1ccccc1C(=O)NCC1CCCO1 (centres undefined) | 2 | -1 | -9 | 34* | 0

From PubChem
